# Hits are enriched below; roughly 19% of the tested compounds scored in any of these assays.
# TDP1 inh: blocks human tyrosyl-DNA phosphodiesterase 1 | recombinant TDP1, AlphaScreen DNA substrate cleavage | AID 485290 | actives 0.28% (n = 350,000) | Potency, µM (series often up to 130 µM), inactives show at the top dose activity change, negative = inhibition, usual class: inhibitors | Q9NUW8; further: potency means the concentration at half of the fitted maximal effect; on the % scale 0 is the no-effect control and ±100 the full control effect; nearly all actives have a fitted effect of over 40% in size
# Target sequence (Q9NUW8 whole entry, looked up): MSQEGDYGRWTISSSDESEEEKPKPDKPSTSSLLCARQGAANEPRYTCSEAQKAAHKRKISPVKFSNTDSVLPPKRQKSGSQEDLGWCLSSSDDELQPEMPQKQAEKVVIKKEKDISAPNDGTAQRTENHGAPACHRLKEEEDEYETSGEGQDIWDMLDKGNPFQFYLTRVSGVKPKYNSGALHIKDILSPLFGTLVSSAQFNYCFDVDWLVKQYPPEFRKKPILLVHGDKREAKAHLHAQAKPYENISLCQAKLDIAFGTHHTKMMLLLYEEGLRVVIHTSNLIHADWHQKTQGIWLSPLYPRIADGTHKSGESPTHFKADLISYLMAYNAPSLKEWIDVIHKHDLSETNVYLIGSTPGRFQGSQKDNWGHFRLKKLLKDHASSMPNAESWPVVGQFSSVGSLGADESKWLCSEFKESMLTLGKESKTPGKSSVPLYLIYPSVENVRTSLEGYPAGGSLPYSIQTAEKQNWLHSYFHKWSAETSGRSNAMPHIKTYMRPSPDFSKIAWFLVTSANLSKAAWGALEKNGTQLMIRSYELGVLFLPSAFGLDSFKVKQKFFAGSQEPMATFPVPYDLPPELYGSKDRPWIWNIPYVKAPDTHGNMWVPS
#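 Enzyme-compound mixtures sat 15 min at room temperature, followed by a 5 min reaction with 15 nM final substrate and 10 min with AlphaScreen beads. Recombinant human Tdp1 was used at 1 nM final.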
# TGFb inhibitor: blocks TGF-b signaling | HepG2 CAGA-GFP TGF-b/SMAD3 reporter, GFP fluorescence, 18 h; TGF-beta stimulated, 500 pg/mL final | Potency, µM (doses to about 46.1 µM), without a hit: at the highest dose activity, negative = inhibition, usual class: inhibitors | actives 1.2% (n = 410,000) | AID 588855; further: potency means the concentration at half of the fitted maximal effect; on the % scale 0 is the no-effect control and ±100 the full control effect; nearly all actives have a fitted effect of over 65% in size
#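 Read-out: total well GFP (ex488/em500-530) summed from mean per-cell fluorescence. Cells: HEPG2 CAGA-GFP, 1% FBS DMEM, 18 h at 37 degrees C with 500 pg/mL final TGF-beta. Unstimulated wells served as the full-inhibition control; stimulated DMSO wells = 0%.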
# DT40 TDP1 CPT: DT40-hTDP1 cell growth loss with CPT; chicken DT40 Tdp1-/-;hTDP1 cells + 20 nM CPT, ATP luminescence, 48 h; Potency, µM (titrated, usually from 46.2 µM), for inactives: at the highest dose activity change, negative = growth inhibition, most hits filed as inhibitors; actives 12% (n = 420,000); further: potency means the concentration at half of the fitted maximal effect; on the % scale 0 is the no-effect control and ±100 the full control effect; nearly all actives have a fitted effect of over 55% in size
#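 Chicken DT40 Tdp1-/- cells stably complemented with human TDP1 were seeded at 400 cells/well in medium containing 20 nM camptothecin, exposed to pin-transferred compounds, and grown at 37 °C for at least 48 hr. Viability was read as ATP luminescence.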
# IL1B secr inh: inflammasome signaling inhibition, IL-1 beta readout; activity change, % at 57.5 µM; THP-1 LPS/ATP IL-1B secretion, AlphaLISA, 16 h; stronger effect = lower value; actives 4.7% (n = 360,000); in the data active means activity change below about -50%; inconclusive means mostly about -30% to -49%; further: on the % scale 0 is the no-effect control and ±100 the full control effect
#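 Secreted IL-1B measured by AlphaLISA bead assay after 16 h compound exposure of THP-1 cells; compounds (final up to 57.5 uM) added 1 h before LPS (250 ng/mL) and ATP (1.25 mM) stimulation; lower signal means less secretion.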
# DT40 TDP1 no CPT: qHTS for Inhibitors of human tyrosyl-DNA phosphodiesterase 1 (TDP1): qHTS in cells in absence of CPT. DT40 Tdp1-/- hTDP1 cells, no CPT, ATP luminescence, 48 h. Potency, µM (series often up to 46.2 µM), without a hit: top-dose activity change, negative = growth inhibition, actives largely listed as inhibitors. actives 15% (n = 420,000); further: potency means the concentration at half of the fitted maximal effect; on the % scale 0 is the no-effect control and ±100 the full control effect; nearly all actives have a fitted effect of over 55% in size
#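 Growth kinetics read by CellTiter-Glo luminescence after ≥48 hr at 37 °C. Cells: DT40 Tdp1-/- stably carrying human TDP1, 400 per well, compound exposure in the absence of CPT (DMSO vehicle).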
# HepG2 viability: kills HepG2 cells in TGF-b inhibitor counter-screen | actives 0.76% (n = 410,000) | Potency, µM (top dose mostly 46.1 µM), for inactives: at the top dose activity change, negative = cytotoxicity, most hits filed as cytotoxic | HepG2 CAGA-GFP viability, ATP luminescence, 18 h; further: potency means the concentration at half of the fitted maximal effect
#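 HepG2 CAGA-GFP cells (1000/well, DMEM with 1% FBS) received compound, then TGF-beta at 500 pg/mL final, and were incubated 18 hours at 37 degrees C. Viability was read by CellTiter-Glo luminescence. Media-only wells were set as complete cell-killing and DMSO as no toxicity.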
# * marks the source's active call; other numbers are inactive results; i = inactive; ? = inconclusive; · = no result shown; [ ] = another dose, or the depositor's remark. Unless noted, the call rests on the fitted dose curve; in most records, active means well fitted curve in the direction sought with a large enough effect; inconclusive means small, poorly fitted or top-dose-only effect, or another doubt; inactive means no such curve, though single readings can be large; an effect the other way counts as inactive or inconclusive.
SMILES,TDP1 inh,TGFb inhibitor,DT40 TDP1 CPT,IL1B secr inh,DT40 TDP1 no CPT,HepG2 viability
COc1ccccc1-c1nnc(SCC(=O)NC2CCCCC2)n1C,16%,7%,6%,15,-11%,-24%
CCN(CC)S(=O)(=O)c1ccc2nc(NC(=O)c3cccs3)sc2c1,5%,-5%,?,23,?,-37%
CC1(C)CC(=O)C2=C(C1)Oc1nc3ccccc3cc1C2C(C#N)C#N (stereo not given),5%,11µM*,2.9µM*,-93*,4.1µM*,-17%
CCOc1ccccc1C(=O)Nc1ccc(NC(=O)c2ccccc2)cc1,·,0%,-12%,5,-9%,-1%
O=C(NNC(=S)NC(=O)c1ccccc1)c1ccc(O)cc1,·,0%,16µM*,48,9.2µM*,-1%
COc1cccc(Cn2nnc(C(=O)Nc3cc(C)ccc3OC)c2N)c1,-9%,?,26µM*,-4,-26%,1%
CCN(CC)S(=O)(=O)c1ccc2c(c1)N(CC(=O)N1CCCC1)C(=O)CO2,·,-1%,-4%,-9,-8%,-19%
O=C1[C@@H]2C[C@@H]3C[C@H]1C[C@@](O)(C3)C2,3%,·,·,·,·,·
O=C1CC(C(=O)N2CCOc3ccc(CN4CCC(Oc5cccnc5)CC4)cc3C2)c2ccccc21 (stereo not given),·,·,-6%[9.04 µM],·,?,·
COc1ccc(NC(=O)c2cc(-c3cc(C)c(C)cc3O)n[nH]2)c(OC)c1,·,-21%,0%,4,?,-27%
CCOc1ccc(CCNC(=O)C(O)c2ccccc2)cc1 (stereo not given),4%,9%,4%,15,-28%,7%
Cc1c(Cl)cccc1Nc1nc(N)nc(CSC(=S)N2CCOCC2)n1,8%,4%,-10%,-2,-18%,-2%
Cc1ccc(-c2noc(CNC(=O)c3ccc4c(c3)OCO4)n2)cc1,7%,-6%,8%,-6,?,-6%
O=C(c1cccc(F)c1)N1CCC[C@@]2(CCN(Cc3ccncc3)C2)C1,·,·,9%,·,-21%,·
COc1ccccc1CCn1c(=O)c(-c2cc(F)cc(F)c2)nc2cncnc21,·,·,-9%,·,-4%,·
Cc1c(CN(C)C(=O)c2sc3cc(Cl)ccc3c2Cl)cnn1C,2%,-7%,15µM*,?,21µM*,-20%
Cc1ccc(CNC(=O)CCc2c(C)nc3c(-c4ccc(F)cc4)c(C)nn3c2C)cc1,6%,-9%,-14%,·,-4%,-1%
CC(=O)C(C(c1ccccc1)c1c[nH]c2ccccc12)[N+](=O)[O-] (stereo not given),·,?,6.5µM*,28,5.8µM*,-37%
Cc1nn(-c2ccccc2)c(Cl)c1C(=O)OC(C)C(=O)NC(=O)NC1CCCCC1 (stereo not given),-1%,-25%,?,0,?,-19%
CCCC(=O)NCC(c1ccc2c(c1)OCO2)N1CCN(c2ccc(F)cc2)CC1 (stereo not given),2%,-23%,?,·,21µM*,-6%
COc1ccccc1-c1ccc(C(=O)NCCN2CCOCC2)c(N2CCN(c3ccccc3F)CC2)n1,·,·,3%[9.04 µM],·,-24%,·
O=C(Nc1cccc(S(=O)(=O)N2CCCC2)c1)c1cccnc1,1%,-30%,-18%,36,0%,3%
COc1cccc(N2CC(NC(=O)c3cc(Cl)ccc3OC)CC2=O)c1 (stereo not given),3%,-1%,?,·,16µM*,-16%
Cc1ccc(S(=O)(=O)N2CCN(CC(O)COc3ccccc3)CC2)cc1 (stereo not given),3%,-3%,4%,16,-16%,6%
CC(=O)Nc1cccc(Oc2ncnc3scc(-c4ccc(C(C)C)cc4)c23)c1,6%,?,1.3µM*,-52*,1.2µM*,-9%
SMILES,TDP1 inh,TGFb inhibitor,DT40 TDP1 CPT,IL1B secr inh,DT40 TDP1 no CPT,HepG2 viability
CN(CCc1ccccc1)C(=O)c1cccc(NC(=O)Cc2cccc(NC(=O)C3CCN(C(=O)C4CCC4)CC3)c2)c1,·,-22%,?,1,15µM*,11%
S=C(Nc1ccc(CN2CCCCC2)cc1)Nc1cccc(Cl)c1Cl,5%[56.1 µM],-2%,?,-12,18µM*,-1%
O=C(CN1C(=O)CCc2cc(S(=O)(=O)N3CCCCC3)ccc21)NCc1ccc(Cl)cc1,-1%,?,21µM*,·,15µM*,-15%
Cn1nc(-c2ccc(OCC(=O)NCC3CCCO3)cc2)c2ccccc2c1=O (stereo not given),3%,-22%,18µM*,42,12µM*,-17%
COC(=O)C(C)n1nnc2sc(-c3ccccc3)cc2c1=O (stereo not given),1%,0%,?,-9,18µM*,-8%
CCOC(=O)c1cc(-c2cccnc2)nn1-c1ccccc1,0%,-8%,17%,-98*,?,-14%
COc1ccc2oc(-c3ccc(NC(=O)c4ccc(N5CCOCC5)c([N+](=O)[O-])c4)cc3)nc2c1,2%,-2%,?,6,2.1µM*,-3%
Cc1ccc(OCCCCn2cnc3ccccc32)c(C)c1,0%,-2%,13µM*,-29,8.2µM*,-29%
COc1ccc(C)cc1NC(=O)c1cc2c(s1)-c1ccccc1SC2,-8%,·,?,·,?,-9%
CC(=O)c1cccc(NC(=O)Cn2ccn3nc(-c4ccccc4)cc3c2=O)c1,4%,-2%,7%,·,3%,-3%
COc1ccc(-c2c3c(cc4ncn(Cc5ccccc5)c24)COC3=O)cc1,2%,-17%,?,18,23µM*,0%
CC(C)CNC(=O)NC(=O)CSc1nc2ccccc2n1CC(C)C,10%,0%,?,-9,23µM*,4%
CC1(C)Cc2c(cnn2-c2cccc(F)c2)C(NC(=O)CCN2CCCC2=O)C1 (stereo not given),3%[56.1 µM],0%,-30%,i,-17%,-16%
CN1CCCc2cc(/C=C/c3ccnc4ccccc34)ccc21,·,118%,11µM*,·,14µM*,-55%
O=C(Cn1c(=O)n(-c2ccccc2Cl)c(=O)c2sc3ccccc3c21)NC1CCCCC1,6%,5%,-19%,·,?,5%
CCN(CC)C1Oc2cc3c(cc2C(c2cccc(OC)c2O)C1C)OCO3 (stereo not given),·,?,?,-25,23µM*,-3%
CC(=O)OC[C@H]1O[C@@H](O/N=C(\C)CCC(=O)OC[C@@H]2O[C@H](C#Cc3ccccc3)C=C[C@@H]2Oc2ccc(C)cc2)[C@H](OC(C)=O)[C@@H](OC(C)=O)[C@H]1OC(C)=O,7%[21 µM],·,·,·,·,·
CCOC(=O)C1=C(C)N=c2sc(=Cc3cc(Cl)c(OCC(=O)O)c(Cl)c3)c(=O)n2C1c1cccc(OC)c1 (stereo not given),·,-2%,16µM*,-18,?,-26%
